In the supplement of paper PMC4962491:
Structures can show the parent of a compound that is named as a salt. ± gives the standard deviation of the averaged measurements. Whole data set: some 1,600 compounds, median “mitochondrial oxygen consumption rate normalised to cell number, Z score over the library” near 0.065, cut for the lowest 2% near -2.2. What follows is part of a selection rich in the lowest values, with near analogues and random picks from the rest.

These molecules were tested on FaDu (assay: mitochondrial oxygen consumption rate normalised to cell number, Z score over the library; higher = higher oxygen consumption (negative = OCR reduction)). Conditions: treatment time 24 h; assay medium: 5 mM galactose, 5 mM pyruvate, 4 mM glutamine; 10 µM.
Experimental: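 Primary screen: FaDu cells were incubated 24 h with Pharmakon 1600 / TDI oncology set compounds at 2 or 10 uM. Mitochondrial-specific OCR (basal minus 2 uM antimycin A) was measured on a Seahorse XF96 in assay medium with 5 mM galactose, 5 mM pyruvate and 4 mM glutamine, then corrected for Hoechst cell number and expressed as a Z score […]. Compounds that cut cell number by >66% were excluded. Two repeats.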

SMILES | mitochondrial oxygen consumption rate normalised
Cc1ccc2c(Br)cc(Br)c(OC(=O)c3ccccc3)c2n1 | -2.31 ± 0.47
O=C(OOC(=O)c1ccccc1)c1ccccc1 | 0.517 ± 0.52
CCCCCCCCCCCCCCCC[N+](C)(C)CCN(Cc1ccc(OC)cc1)c1ncccn1 | -2.13 ± 0.31
CO/N=C1\C[C@]2(C[C@@H]3C[C@@H](C/C=C(\C)C[C@@H](C)/C=C/C=C4\CO[C@@H]5[C@H](O)C(C)=C[C@@H](C(=O)O3)[C@]45O)O2)O[C@H](/C(C)=C/C(C)C)[C@H]1C | -0.513 ± 0.34
Cc1cccc(C)c1NC(=O)c1ccccc1C(=O)O | -0.418 ± 1.1
CCCCC(CC)CCC(CC(C)C)OS(=O)(=O)O (stereo not given) | 0.745 ± 1.4
O.O.O=C([O-])CN(CCN(CC(=O)[O-])CC(=O)O)CC(=O)O.[Na+].[Na+] | 1.52 ± 0.75
CC1(C)S[C@@H]2[C@H](NC(=O)Cc3ccccc3)C(=O)N2[C@H]1C(=O)O | -0.601 ± 0.075
COC(=O)Nc1nc2cc(C(=O)c3ccc(F)cc3)ccc2[nH]1 | 0.265 ± 0.4
CC(C)(C)NC[C@H](O)c1ccc(O)c(CO)c1 | 0.0168 ± 0.31
C[n+]1c2cc(N)ccc2cc2ccc(N)cc21 | -4.5 ± 0.35
C=CCCCCCCCCC(=O)O | 1.2 ± 0.61
Cc1c(C)c2c(c(C)c1O)CCC(C)(CCCC(C)CCCC(C)CCCC(C)C)O2 (stereo not drawn) [alpha-TOCHOPHEROL] | -0.681 ± 0.38
CC(=O)OCC(=O)[C@@]12OC(C)(C)O[C@@H]1C[C@H]1[C@@H]3C[C@H](F)C4=CC(=O)C=C[C@]4(C)[C@@]3(F)[C@@H](O)C[C@@]12C | 0.605 ± 0.52
CN[C@H]1CC[C@@H](c2ccc(Cl)c(Cl)c2)c2ccccc21 | -0.618 ± 0.057
OC[C@H]1O[C@@H](n2cnc3c2N=CNC[C@H]3O)C[C@@H]1O [Pentostatin] | 0.38 ± 0.31
C[C@@H]1O[C@@H]1P(=O)(O)O | 0.794 ± 0.12
C=CCNC(N)=S | 0.218 ± 1.4
Oc1c(Br)cc(Br)c2cccnc12 | -1.77 ± 0.19
CCOc1ccc2nc(S(N)(=O)=O)sc2c1 | -0.459 ± 0.36
CCOc1ccc2nc3cc(N)ccc3c(N)c2c1 | -3.35 ± 0.25
CN(Cc1cc(Br)cc(Br)c1N)C1CCCCC1 | 0.728 ± 0.24
NNCCc1ccccc1 | -0.3 ± 0.16

SMILES | mitochondrial oxygen consumption rate normalised
CO[C@H]1/C=C/O[C@@]2(C)Oc3c(C)c(O)c4c(O)c(c5c(nc6cc(C)ccn65)c4c3C2=O)NC(=O)/C(C)=C\C=C\[C@H](C)[C@H](O)[C@@H](C)[C@@H](O)[C@@H](C)[C@H](OC(C)=O)[C@@H]1C | 0.795 ± 0.38
Cc1ccc(Nc2nccc(N(C)c3ccc4c(C)n(C)nc4c3)n2)cc1S(N)(=O)=O [Pazopanib HCl] | -0.379 ± 0.45
OCC(S)CS (stereo not given) | -0.239 ± 0.68
N=C(N)c1ccc(OCCCCCOc2ccc(C(=N)N)cc2)cc1 | -3.01 ± 0.078
N=C(N)c1ccc(N=NNc2ccc(C(=N)N)cc2)cc1 | -0.185 ± 0.46
CCCCOc1ccc(C(=O)CCN2CCCCC2)cc1 | -0.0802 ± 0.69
CC1CCN(CCCC(=O)c2ccc(F)cc2)CC1 | -0.602 ± 0.36
CCCCC/C=C/CCC(=O)N[C@H]1[C@H](Oc2c3cc4cc2Oc2ccc(cc2Cl)[C@@H](O[C@@H]2O[C@H](CO)[C@@H](O)[C@H](O)[C@H]2NC(C)=O)[C@@H]2NC(=O)[C@H](NC(=O)[C@@H]4NC(=O)[C@H]4NC(=O)C(Cc5ccc(c(Cl)c5)O3)NC(=O)[C@H](N)c3ccc(O)c(c3)Oc3cc(O)cc4c3)c3ccc(O)c(c3)-c3c(OC4O[C@H](CO)[C@@H](O)[C@H](O)[C@@H]4O)cc(O)cc3[C@@H](C(=O)O)NC2=O)O[C@H](CO)[C@@H](O)[C@@H]1O (stereo not given in full) [TEICOPLANIN [A(2-1) shown]] | 1.41 ± 0.64
COCCCOc1cc(C[C@@H](C[C@H](N)[C@@H](O)C[C@H](C(=O)NCC(C)(C)C(N)=O)C(C)C)C(C)C)ccc1OC | 0.624 ± 0.066
Nc1ncnc2c1ncn2[C@@H]1O[C@H](CO)[C@@H](O)[C@@H]1O | 0.868 ± 0.46
Cc1ccccc1N1C(=O)c2cc(S(N)(=O)=O)c(Cl)cc2NC1C (stereo not given) | 0.24 ± 0.2
CCCSc1ccc2[nH]c(NC(=O)OC)nc2c1 | 0.883 ± 0.12
O=C1c2c(O)cc(CO)cc2C(OC2OC(CO)C(O)C(O)C2O)c2cccc(OC3OC(CO)C(O)C(O)C3O)c21 (stereo not given) [CASANTHRANOL [cascaroside A shown]] | -0.942 ± 0.28
C[C@H](Cn1cnc2c(N)ncnc21)OCP(=O)(O)O | 0.449 ± 0.26
CCC1=C(C)CN(C(=O)NCCc2ccc(S(=O)(=O)NC(=O)N[C@H]3CC[C@H](C)CC3)cc2)C1=O | 0.0168 ± 0.78
Cc1c(-c2cnccn2)ssc1=S | -0.416 ± 0.25
Cc1nccnc1N1CCCCC1 | 0.47 ± 0.26
CC(=O)NC(Cc1ccccc1)C(=O)O (stereo not given) | 0.121 ± 0.33
C[Se]CC[C@H](N)C(=O)O | 0.623 ± 0.23
CC(=O)OCC(=O)[C@@]1(O)[C@H](OC(C)=O)C[C@H]2[C@@H]3CCC4=CC(=O)C=C[C@]4(C)[C@@]3(F)[C@@H](O)C[C@@]21C | 0.894 ± 0.33
CS(=O)(=O)CCNCc1ccc(-c2ccc3ncnc(Nc4ccc(OCc5cccc(F)c5)c(Cl)c4)c3c2)o1 [Lapatinib Ditosylate] | -0.0282 ± 1.2
O.O.O.O.O=C([O-])CC(O)(CC(=O)[O-])C(=O)[O-].[Li+].[Li+].[Li+] | -0.228 ± 1.6
